# Results filed as inconclusive are left out. Entries that show only a call come without a potency. The source made the active and inactive calls. Unless noted, calls follow the shape of the full dose curve.
# Biological target: Muscarinic acetylcholine receptor M1 (Homo sapiens) (UniProt P11229)
# Test: Cholinergic receptor muscarinic 1 (CHRM1) small molecule agonists, cell-based qHTS assay (AID 1963589); also: nearly all actives have a fitted effect of over 35% in size
# Details: CHRM1-CHO cells, agonist mode, calcium flux fluorescence; series mostly up to 76.8 µM
# Method in brief: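 Calcium flux read-out: kinetic fluorescence at 1 sec intervals after pin-tool compound addition to dye-loaded CHRM1-CHO cells (human M1). Agonist mode; 15 concentrations tested in triplicate independent runs.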
# Chain of Muscarinic acetylcholine receptor M1 (Homo sapiens) (P11229 whole entry, looked up): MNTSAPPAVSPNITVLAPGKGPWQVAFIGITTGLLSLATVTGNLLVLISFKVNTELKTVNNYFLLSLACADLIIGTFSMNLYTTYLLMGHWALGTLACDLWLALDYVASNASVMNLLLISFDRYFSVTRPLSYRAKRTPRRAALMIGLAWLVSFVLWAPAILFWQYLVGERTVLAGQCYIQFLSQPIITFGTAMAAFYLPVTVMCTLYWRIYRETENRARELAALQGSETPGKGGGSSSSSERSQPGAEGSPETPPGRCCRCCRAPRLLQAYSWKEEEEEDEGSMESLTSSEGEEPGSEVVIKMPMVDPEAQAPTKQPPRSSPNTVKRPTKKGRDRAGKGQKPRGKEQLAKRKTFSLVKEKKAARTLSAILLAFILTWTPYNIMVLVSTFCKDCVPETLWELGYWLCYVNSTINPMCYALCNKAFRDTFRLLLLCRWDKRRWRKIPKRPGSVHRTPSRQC
row,SMILES,Potency
1,Nc1ncc([N+](=O)[O-])s1,inactive
2,ClCc1ccccc1,inactive
3,CCCCC(C#N)(Cn1cncn1)c1ccc(Cl)cc1 (stereo not given),inactive
4,Cc1ccccc1N,inactive
5,CCCC1CCCCN1 (stereo not given),inactive
6,ClC(Cl)(Cl)c1ccccc1,inactive
7,CCCCCCCCCCCCBr,inactive
8,c1ccc2c(c1)Oc1ccccc1O2,inactive
9,Cc1ccc(N)cc1,inactive
10,O=C(CCl)CCl,inactive
11,Nc1ccc(Cl)cc1,inactive
12,O=S(=O)(O)C(F)(F)C(F)(F)C(F)(F)C(F)(F)C(F)(F)C(F)(F)F,inactive
13,c1ccc2c(c1)oc1ccccc12,inactive
14,CC[C@H](N)c1ccccc1,inactive
15,C=CC(=O)OCCO,inactive
16,C=C(C)[C@@H]1CC=C(C=O)CC1,inactive
17,CN(CCO)CCO,inactive

row,SMILES,Potency
1,COS(=O)(=O)c1ccc(C)cc1,inactive
2,CC1(C)CC(=O)CC(C)(C)N1[O],inactive
3,CCN(CCO)CCO,inactive
4,O=C(O)c1ccc(=O)[nH]c1,inactive
5,Nc1ccccc1Cl,inactive
6,CCCCCCOC(=O)c1ccccc1C(=O)OCCCCCC,inactive
7,CCCCOCCOC(C)=O,inactive
8,C1CCC2CCCCC2C1 (stereo not given),inactive
9,Cc1cc(-c2ccc(N)c(C)c2)ccc1N,inactive
10,CN(C)C(=O)C(c1ccccc1)c1ccccc1,inactive
11,CC1=C(C(=O)Nc2ccccc2)SCCO1,inactive
12,Cc1ccccc1CCl,inactive
13,COC(=O)c1ccccc1N,inactive
14,Cc1ccc(O)c(C)c1,inactive
15,C#CC(C)(C)NC(=O)c1cc(Cl)cc(Cl)c1,inactive
16,CCC(C)n1c(=O)[nH]c(C)c(Br)c1=O (stereo not given),inactive

# Test system: not listed separately
# Test: cAMP Responsive Elements (CRE) small molecule agonists, cell-based qHTS assay (AID 1963590)
# Details: CRE-bla HEK293T, beta-lactamase FRET ratio, 3 h; series mostly up to 92.4 µM
# Method in brief: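 Beta-lactamase reporter readout: LiveBLAzer B/G FRET substrate, 2 h at room temperature, added after 3 h compound treatment of CRE-bla HEK 293T cells at 37 C/5% CO2.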
row,SMILES,Potency
1,Nc1ncc([N+](=O)[O-])s1,inactive
2,Oc1ccccc1-c1ccccc1,inactive
3,ClCc1ccccc1,inactive
4,Cc1ccccc1N,inactive
5,CCCC1CCCCN1 (stereo not given),inactive
6,CCCCCCCCCCCCBr,inactive
7,c1ccc2c(c1)Oc1ccccc1O2,inactive
8,Cc1ccc(N)cc1,inactive
9,Nc1ccc(Cl)cc1,inactive
10,O=S(=O)(O)C(F)(F)C(F)(F)C(F)(F)C(F)(F)C(F)(F)C(F)(F)F,inactive
11,CC(Cl)C(=O)O (stereo not given),inactive
12,c1ccc2c(c1)oc1ccccc12,inactive
13,CC[C@H](N)c1ccccc1,inactive
14,C=CC(=O)OCCO,inactive
15,C=C(C)[C@@H]1CC=C(C=O)CC1,inactive
16,CN(CCO)CCO,inactive
17,COc1ccc(N)cc1,inactive

row,SMILES,Potency
1,CCCCCCCCCCOC(=O)c1ccccc1C(=O)OCCCCCCCCCC,inactive
2,COS(=O)(=O)c1ccc(C)cc1,inactive
3,CC1(C)CC(=O)CC(C)(C)N1[O],inactive
4,CCN(CCO)CCO,inactive
5,O=C(O)c1ccc(=O)[nH]c1,inactive
6,Nc1ccccc1Cl,inactive
7,CCCCCCOC(=O)c1ccccc1C(=O)OCCCCCC,inactive
8,CCCCOCCOC(C)=O,inactive
9,C1CCC2CCCCC2C1 (stereo not given),inactive
10,Cc1cc(-c2ccc(N)c(C)c2)ccc1N,inactive
11,CN(C)C(=O)C(c1ccccc1)c1ccccc1,inactive
12,CC1=C(C(=O)Nc2ccccc2)SCCO1,inactive
13,Cc1ccccc1CCl,inactive
14,COC(=O)c1ccccc1N,inactive
15,Cc1ccc(O)c(C)c1,inactive
16,C#CC(C)(C)NC(=O)c1cc(Cl)cc(Cl)c1,inactive

# Test system: not listed separately
# Test: cAMP Responsive Elements (CRE) small molecule antagonists, cell-based qHTS assay (AID 1963591; active = well fitted inhibition curve with a large enough effect in the signal ratio in the repeat runs, not every such curve was filed as active; the % refers to the signal ratio)
# Details: CRE-bla HEK293T, beta-lactamase FRET ratio; series mostly up to 92.4 µM
# Method in brief: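 HEK293T CRE-bla; 18 h preincubation; compound pin-transfer; NKH477 0.25 uM final, 3 h, 37 C; LiveBLAzer FRET substrate 2 h RT.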
row,SMILES,Potency
1,Nc1ncc([N+](=O)[O-])s1,inactive
2,Oc1ccccc1-c1ccccc1,inactive
3,CCCCC(C#N)(Cn1cncn1)c1ccc(Cl)cc1 (stereo not given),inactive
4,Cc1ccccc1N,inactive
5,CCCC1CCCCN1 (stereo not given),inactive
6,ClC(Cl)(Cl)c1ccccc1,inactive
7,CCCCCCCCCCCCBr,inactive
8,c1ccc2c(c1)Oc1ccccc1O2,inactive
9,Cc1ccc(N)cc1,inactive
10,O=C(CCl)CCl,inactive
11,Nc1ccc(Cl)cc1,inactive
12,CC(Cl)C(=O)O (stereo not given),inactive
13,CC[C@H](N)c1ccccc1,inactive
14,C=CC(=O)OCCO,inactive
15,CN(CCO)CCO,inactive
16,CCCCCCCCCCOC(=O)c1ccccc1C(=O)OCCCCCCCCCC,inactive

row,SMILES,Potency
1,COS(=O)(=O)c1ccc(C)cc1,inactive
2,CC1(C)CC(=O)CC(C)(C)N1[O],inactive
3,CCN(CCO)CCO,inactive
4,O=C(O)c1ccc(=O)[nH]c1,inactive
5,Nc1ccccc1Cl,inactive
6,CCCCCCOC(=O)c1ccccc1C(=O)OCCCCCC,inactive
7,CCCCOCCOC(C)=O,inactive
8,C1CCC2CCCCC2C1 (stereo not given),inactive
9,CN(C)C(=O)C(c1ccccc1)c1ccccc1,inactive
10,CC1=C(C(=O)Nc2ccccc2)SCCO1,inactive
11,Cc1ccccc1CCl,inactive
12,COC(=O)c1ccccc1N,inactive
13,Cc1ccc(O)c(C)c1,inactive
14,C#CC(C)(C)NC(=O)c1cc(Cl)cc(Cl)c1,inactive
15,CCC(C)n1c(=O)[nH]c(C)c(Br)c1=O (stereo not given),inactive

# Biological target: Beta-2 adrenergic receptor (Homo sapiens) (UniProt P07550)
# Test: Adrenergic beta2 receptor (ADRB2) small molecule antagonists, cell-based qHTS assay (AID 1963592); also: nearly all actives have a fitted effect of over 50% in size
# Details: CHO-ADRB2 cells, isoproterenol-stimulated cAMP HTRF ratio, 0.5 h; series mostly up to 92.4 µM
# Method in brief: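 Assay format: CHO-ADRB2 cells, 18-20hr seeding at 37C/5% CO2, then compound plus 1nM isoproterenol agonist mix for 0.5hr RT. Homogeneous time-resolved fluorescence cAMP detection after 1hr, expressed as 665/615 nm ratio.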
# Chain of Beta-2 adrenergic receptor (Homo sapiens) (P07550 whole entry, looked up): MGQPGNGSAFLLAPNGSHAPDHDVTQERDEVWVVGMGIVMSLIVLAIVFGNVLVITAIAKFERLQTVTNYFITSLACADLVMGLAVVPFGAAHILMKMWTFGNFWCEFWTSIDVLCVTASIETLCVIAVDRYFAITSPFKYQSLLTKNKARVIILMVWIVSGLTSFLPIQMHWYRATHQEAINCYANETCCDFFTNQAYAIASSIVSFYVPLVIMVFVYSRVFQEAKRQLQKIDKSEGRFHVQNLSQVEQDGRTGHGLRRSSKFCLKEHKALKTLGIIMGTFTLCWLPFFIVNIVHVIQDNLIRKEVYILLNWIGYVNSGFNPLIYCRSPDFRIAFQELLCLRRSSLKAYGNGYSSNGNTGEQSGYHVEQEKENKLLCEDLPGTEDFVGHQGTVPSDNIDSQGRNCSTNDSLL
row,SMILES,Potency
1,Nc1ncc([N+](=O)[O-])s1,inactive
2,Oc1ccccc1-c1ccccc1,inactive
3,ClCc1ccccc1,inactive
4,CCCCC(C#N)(Cn1cncn1)c1ccc(Cl)cc1 (stereo not given),inactive
5,Cc1ccccc1N,inactive
6,CCCC1CCCCN1 (stereo not given),inactive
7,ClC(Cl)(Cl)c1ccccc1,inactive
8,CCCCCCCCCCCCBr,inactive
9,c1ccc2c(c1)Oc1ccccc1O2,inactive
10,O=C(CCl)CCl,inactive
11,Nc1ccc(Cl)cc1,inactive
12,O=S(=O)(O)C(F)(F)C(F)(F)C(F)(F)C(F)(F)C(F)(F)C(F)(F)F,inactive
13,CC(Cl)C(=O)O (stereo not given),inactive
14,c1ccc2c(c1)oc1ccccc12,inactive
15,CC[C@H](N)c1ccccc1,inactive
16,C=CC(=O)OCCO,inactive
17,C=C(C)[C@@H]1CC=C(C=O)CC1,inactive

row,SMILES,Potency
1,CN(CCO)CCO,inactive
2,COc1ccc(N)cc1,inactive
3,CCCCCCCCCCOC(=O)c1ccccc1C(=O)OCCCCCCCCCC,inactive
4,COS(=O)(=O)c1ccc(C)cc1,inactive
5,CC1(C)CC(=O)CC(C)(C)N1[O],inactive
6,O=C(O)c1ccc(=O)[nH]c1,inactive
7,Nc1ccccc1Cl,inactive
8,CCCCCCOC(=O)c1ccccc1C(=O)OCCCCCC,inactive
9,CCCCOCCOC(C)=O,inactive
10,C1CCC2CCCCC2C1 (stereo not given),inactive
11,CN(C)C(=O)C(c1ccccc1)c1ccccc1,inactive
12,CC1=C(C(=O)Nc2ccccc2)SCCO1,inactive
13,Cc1ccccc1CCl,inactive
14,Cc1ccc(O)c(C)c1,inactive
15,C#CC(C)(C)NC(=O)c1cc(Cl)cc(Cl)c1,inactive
16,CCC(C)n1c(=O)[nH]c(C)c(Br)c1=O (stereo not given),inactive

# From PubChem BioAssay (Tox21)
